Only some compounds are listed: those with a hit (about 1.3% of all), similar ones and a draw of the others.
NR5A2 inv ag: NR5A2 inverse agonism in reporter assay. inhibition, % at 3.6 µM. 360,000 tested, 0.13% active. O00482. HEK293T StAR-luciferase reporter, LRH-1 transfected, 24 h;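 active = inhibition above the mean inhibition of all tested compounds plus 3 SD, cut at about 73% in these data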
SRC2 inh: human SRC2 (NCOA2) inhibition; Q15596; HEK293 GAL4-SRC2 luciferase reporter, luminescence; inhibition, % at 9 µM; 370,000 tested, 0.17% active; AID 651957;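 active = inhibition above the mean inhibition of all tested compounds plus 3 SD, set per campaign, cut at about 52% in these data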
NCOA1 inh: inhibitors of human steroid receptor coactivator 1 (SRC1); Q15788; HEK293 GAL4-SRC1 luciferase reporter, luminescence; inhibition, % at 3.6 µM; 360,000 tested, 0.12% active; AID 588354;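 active = inhibition above the campaign mean plus 3 SD, with each screening campaign given its own cutoff, cut at about 60% in these data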
NR2F2 inh: inhibitors of human COUP-TFII (NR2F2); HEK293T NGFI-A luciferase reporter, luminescence; inhibition, % at 8.6 µM; P24468; 370,000 tested, 0.7% active;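 active = inhibition above a per-plate cutoff, mean inhibition of test wells between control levels plus 3 SD, cut at about 38% in these data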;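 note: cells cotransfected with COUP-TFII expression vector driving the NGFI-A reporter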
SRC3 inh: inhibits human SRC3 coactivator | Q9Y6Q9 | HEK293 GAL4-SRC3 luciferase reporter, luminescence | inhibition, % at 3.6 µM | 360,000 tested, 0.17% active | AID 588352;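 active = inhibition above a per-campaign cutoff, the mean of all compounds plus 3 SD, cut at about 60% in these data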;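 note: higher means less SRC3-driven luciferase light from the GAL4 reporter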
Gli-Sufu block: Gli-Sufu pathway antagonism; Sufu-KO-LIGHT fibroblasts, Gli luciferase reporter luminescence; inhibition, % at 5 µM; 340,000 tested, 0.74% active; AID 588413;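 active = inhibition above about 55%, limit read from the data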
Gal4-VP16 ctr: counter-screen for COUP-TFII antagonists: inhibitors of VP16 | shares compounds with NR2F2 inh | HEK293 Gal4-VP16 luciferase reporter, luminescence | inhibition, % at 8.5 µM | 2,500 tested, 25% active; in the data active = inhibition above about 13%
COUP-TFII conf: COUP-TFII (NR2F2) inhibition, confirmation assay. AID 687008. 2,500 tested, 45% active. HEK293 NGFI-A luciferase reporter, luminescence. shares compounds with NR2F2 inh. inhibition, % at 8.5 µM;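 active = mean inhibition over three repeats above a set limit taken from the earlier primary screen, cut at about 38% in these data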
Each line names hits and unclear results; the compound was inactive in the other large screens (follow-up assays come after a bar, where shown).

CN1/C(=C/c2cccc[n+]2CCO)Sc2ccccc21	none
CC(=O)Nc1ccc(NC2=C/C(=N/S(=O)(=O)c3cccs3)c3ccccc3C2=O)cc1	NR2F2 inh 50, SRC3 inh 80 | Gal4-VP16 ctr 17 | COUP-TFII conf inactive
COc1ccc(CNn2c(-c3cccs3)nc3ccccc3c2=O)cc1OC	NR2F2 inh 38 | Gal4-VP16 ctr inactive | COUP-TFII conf inactive
CC(C)CNc1ncnc2c1ncn2[C@H]1CN(Cc2ccc(-c3ccccc3)cc2)C[C@@H](CO)O1	NR2F2 inh 61 (no result: Gli-Sufu block) | Gal4-VP16 ctr inactive | COUP-TFII conf 43
COc1cccc(C(=O)N2CCN(Cc3ccccc3C(F)(F)F)CC2)c1	none
CC(=O)CSc1nnc(-c2ccc3c(c2)OCO3)o1	none
Cc1oc(-c2cc(F)ccc2F)nc1CN1CCN(c2ncnc3ccccc23)CC1	NR2F2 inh 43 | Gal4-VP16 ctr inactive | COUP-TFII conf inactive
Cc1nc(C)c(-c2ccc(SCC(=O)Nc3cccc(F)c3)nn2)s1	NR2F2 inh 47 | Gal4-VP16 ctr inactive | COUP-TFII conf inactive
COC(CNC(=O)[C@H](Cc1ccccc1)NC1(C(=O)NC2CCCCC2)CCCC1)OC	none (no result: NR5A2 inv ag, SRC2 inh, NCOA1 inh, SRC3 inh, Gli-Sufu block)
CCN(CC)CCC(=O)N1C/C(=C/c2ccccc2)C(=O)/C(=C\c2ccccc2)C1	NR2F2 inh 74 | Gal4-VP16 ctr 67 | COUP-TFII conf 65
CCc1cc(-c2cnnn2Cc2ccc3ccccc3c2)ccc1-c1cn(CC(C)C)nn1	none (no result: Gli-Sufu block)
COc1ccc(-c2noc(C3CCCN(C(=O)Nc4cc(C)cc(C)c4)C3)n2)cc1 (centres undefined)	none (no result: NR5A2 inv ag, NCOA1 inh, SRC3 inh, Gli-Sufu block)
O=C(c1cc(COc2ccc3ncccc3c2)on1)N1CCCCCC1	NR2F2 inh 43 | Gal4-VP16 ctr inactive | COUP-TFII conf 49
Cc1cccc(OCC(=O)Nc2ccc(N3CCN(C(=O)c4ccco4)CC3)cc2)c1	NR2F2 inh 64 | Gal4-VP16 ctr inactive | COUP-TFII conf inactive
COC(=O)c1ccc(COC(=O)c2[nH]c(C)c(C(C)=O)c2C)o1	NR2F2 inh 41 | Gal4-VP16 ctr inactive | COUP-TFII conf inactive
O=S1(=O)c2ccc(Br)cc2OC[C@H](Cc2ccccc2)N1Cc1cn(CCC2OCCCO2)nn1	none (no result: NR5A2 inv ag, NCOA1 inh, SRC3 inh, Gli-Sufu block)
Oc1ccccc1CNc1cnc2ccccc2c1	none
COCCn1c(C)cc(C(=O)CSc2nc3ccccc3s2)c1C	NR2F2 inh 50.4 | Gal4-VP16 ctr inactive | COUP-TFII conf inactive
CC(C)(C)c1ccc(-c2noc(CCC(=O)NCc3ccco3)n2)cc1	SRC2 inh 63, NR2F2 inh 38, Gli-Sufu block 70 | Gal4-VP16 ctr 25 | COUP-TFII conf 57
CC(=O)OCCN1c2ccccc2Sc2cnccc21	NR2F2 inh 37 (no result: Gli-Sufu block) | Gal4-VP16 ctr inactive | COUP-TFII conf inactive
CCC(C)[C@H]1CNC(=S)N1CCc1cccc2ccccc12 (some centres undefined)	none
CC(CNC(=O)c1cc(COc2ccc3ncccc3c2)on1)c1ccccc1 (centres undefined)	NR2F2 inh 46 | Gal4-VP16 ctr inactive | COUP-TFII conf inactive
CCCCCc1cc(O)c2c(C)cc(=O)oc2c1	NR2F2 inh 41 | Gal4-VP16 ctr inactive | COUP-TFII conf inactive
CC1(C)CC(=O)C=C(c2ccc(-c3cnc4ccccc4c3)cc2)C1=O	NR2F2 inh 42 (no result: Gli-Sufu block) | Gal4-VP16 ctr inactive | COUP-TFII conf 78
C=CCN1C(=O)[C@@H](CC(=O)N2CCC(c3ccccc3)CC2)[C@]2(C(=O)OCC)CCCCC/C=C/12	none (no result: NR5A2 inv ag, NCOA1 inh, SRC3 inh, Gli-Sufu block)
Cc1ccc(NC(=O)c2ccc(CS(=O)(=O)Cc3ccccc3C)o2)cc1C	none (no result: NR5A2 inv ag, NCOA1 inh, SRC3 inh, Gli-Sufu block)
Cc1cc(OCC(=O)Nc2ccncc2)cc(C)c1Br	NR2F2 inh 58 | Gal4-VP16 ctr inactive | COUP-TFII conf inactive
Oc1cccc2ccc(Nc3ccccn3)nc12	NR2F2 inh 39 | Gal4-VP16 ctr inactive | COUP-TFII conf inactive
NC(=O)C1CCN(c2ncc(Br)s2)CC1	none (no result: NR5A2 inv ag, SRC2 inh, NCOA1 inh, SRC3 inh, Gli-Sufu block)
Cc1ccc(S(=O)(=O)N2CCN(C(=O)c3c(C)nn(-c4ccccc4)c3Cl)CC2)cc1	none
Cc1cc(/C=N/n2cnnc2)c(C)n1-c1ccc(Cl)cc1	none
Cc1cccnc1NC(=O)c1ccc(Cl)c(S(=O)(=O)N2CCCC2)c1	none
Cc1nc(C)c(-c2ccc(SCC(=O)Nc3cccc(Cl)c3)nn2)s1	NR2F2 inh 53 | Gal4-VP16 ctr inactive | COUP-TFII conf inactive
CCCCOCCCNC(=O)C[C@H]1C[C@@]2(C(=O)OC)C(=C[C@H](C(C)(C)C)O[C@@H]2C)N(Cc2cccc3ccccc23)C1=O	none (no result: NR5A2 inv ag, NCOA1 inh, SRC3 inh, Gli-Sufu block)
COc1ccc(CCNC(=S)N2CCC(C(=O)c3ccc(F)cc3)CC2)cc1OC	NR2F2 inh 43 | Gal4-VP16 ctr inactive | COUP-TFII conf inactive
C#CCOCCOCCOCCNc1nc(N2CCN(C(=O)CCCCCCCCCCNC(=O)Cn3cc(CCCCCN)nn3)CC2)nc(N2CCN(C(=O)CCCCCCCCCCNC(=O)Cn3cc(C[C@@H](C)O)nn3)CC2)n1	none (no result: SRC2 inh, NR2F2 inh)
CSCCC(Nc1ncnc2ccc(Br)cc12)C(=O)O (centres undefined)	none
CC(/C=N/n1c(-c2cccnc2)n[nH]c1=S)=C\c1ccccc1	none
COc1cc(NC(=O)c2cccc3c(-c4cccnc4)coc23)cc(OC)c1OC	NR2F2 inh 52 (no result: Gli-Sufu block) | Gal4-VP16 ctr inactive | COUP-TFII conf inactive
CC1(C(=O)Nc2ccccc2)CCN1C(=O)C1(c2ccc(Cl)cc2)CC1 (centres undefined)	NR2F2 inh 76.0 (no result: Gli-Sufu block) | Gal4-VP16 ctr inactive | COUP-TFII conf inactive
CCCCCN1C=CC(=C2C(=O)c3ccccc3C2=O)C=C1	SRC2 inh 83, NR2F2 inh 70, Gli-Sufu block 59 | Gal4-VP16 ctr 48 | COUP-TFII conf 73
CN1CCC(N[C@@H](Cc2ccccc2)C(=O)NCCCc2ccccc2)(C(=O)NCCc2c[nH]c3ccccc23)CC1	none (no result: NR5A2 inv ag, SRC2 inh, NCOA1 inh, SRC3 inh, Gli-Sufu block)

Compound activity from PubChem.
